# Source: PubChem BioAssay (EPA / NIEHS)
# Calls of active or inactive are those of the source. How the source made its calls: active means hit-call score of the fitted dose curve at least 0.9, where 1 is the maximum; inactive means score below 0.9.
# Test: ATG_Ets_CIS: Attagene CIS-FACTORIAL HepG2 Assay for human Erythroblast Transformation Specific (ETS) (AID 2282941)
# Conditions: HepG2 ETS cis-reporter transcription, actives raise or lower the signal
# Description: ATG_CIS is a cell-based, multiplexed-readout assay that uses HepG2, a human liver cell line, with measurements taken at 24 hours after chemical dosing in a 24-well plate.ATG_Ets_CIS is one of 52 assay component(s) measured or calculated from the ATG_CIS assay. It is designed to make measurements of mRNA induction, a form of inducible reporter, as detected with fluorescence intensity signals by Reverse transcription polymerase chain reaction (RT-PCR) and Capillary electrophoresis technology.Data from the assay component ATG_Ets_CIS was analyzed into 1 assay endpoint. This assay endpoint, ATG_Ets_CIS, was analyzed with bidirectional fitting relative to DMSO as the negative control and baseline of activity. Using a type of inducible reporter, measures of mRNA for gain or loss-of-signal activity can be used to understand the reporter gene at the transcription factor-level as they relate to the gene ETS1. Furthermore, this assay endpoint can be referred to as a primary readout, because this assay has produced multiple assay endpoints where this one serves a reporter gene function. To generalize the intended target to other relatable targets, this assay endpoint is annotated to the dna binding intended target family, where the subfamily is winged helix-turn-helix.
# Human liver HepG2 cells are transiently transfected with multiple reporter transcription units (MRTUs) in 6-well plates using FuGene 6 reagent (Roche; 3 ml FuGene/1 mg DNA). The MRTU constructs are regulated by a cis-regulating element (promoter). […] A major difference between the CIS and TRANS system is that in CIS activities of endogenous TFs are measured, whereas the TRANS assay evaluates changes in activities of exogenous, chimeric NR-Gal4 proteins. […] At the end of 24 hour incubation, total RNA was isolated using TriZol reagent (Invitrogen). The isolated RNA is then reverse-transcribed using oligo(dT) primer and Mo-MLV reverse transcriptase (Invitrogen) with DNAse I (Ambion) treatment for 30 min. The one-tenth of the produced cDNA was amplified by PCR using Taq DNA polymerase (Invitrogen) and two reporter sequence-specific primers. The PCR products were fluorescently labeled by primer extension with 6-arboxyfluorescein (6-FAM) 5'-labeled reporter sequence-specific primer (2 min at 95 C, 20 s at 68 C and 10 min at 72 C) and these products were digested with 5U of HpaI (New England Biolabs) for 2h at 37 C. The fragments were purified using Qiaquick PCR columns (Qiagen), analyzed on an ABI 3130xL genetic analyzer (Applied Biosystems) with peak positions identified by using a set of X-rhodamine (ROX)-labeled MapMarker1000 molecular weight standards (BioVentures). The raw capillary electrophoresis data was processed using Attagraph software (Attagene).
row,SMILES,outcome
1,O=S(=O)(c1ccc(O)cc1)c1ccc(O)cc1,inactive
2,NC(=O)C(F)(F)C(F)(F)F,inactive
3,Nc1ccc2ccccc2c1,inactive
4,C=CC(=O)OCC(F)(F)C(F)F,inactive
5,CCCCN(CC)C(=O)SCCC,inactive
6,Nc1ccc(Sc2ccc(N)cc2)cc1,inactive
7,CCCCc1ccc(O)cc1,inactive
8,O=C(CBr)OCc1ccccc1,inactive
9,OCC(F)(F)OC(F)(F)C(F)(F)OC(F)(F)C(F)(F)OC(F)(F)F,inactive
10,O=C(O)C(F)(F)OC(F)(F)C(F)(F)OC(F)(F)C(=O)O,inactive
11,Cn1[nH]nnc1=S,inactive
12,Cc1ccc2c(c1N)C(=O)c1ccccc1C2=O,inactive
13,O=S(=O)(F)C(F)(F)C(F)(F)C(F)(F)C(F)(F)C(F)(F)C(F)(F)C(F)(F)C(F)(F)F,inactive
14,Nc1ccc([N+](=O)[O-])cc1Cl,inactive
15,CCOP(=S)(OCC)SCn1nnc2ccccc2c1=O,inactive
16,ClC(Cl)(Cl)c1ccccc1,inactive
17,O=C(O)C=CC(F)(C(F)(F)F)C(F)(F)F,inactive
18,CCC(C)(C)c1ccc(O)cc1,inactive
19,O=C(O)C1C(C(=O)O)C2(Cl)C(Cl)=C(Cl)C1(Cl)C2(Cl)Cl (stereo not given),inactive
20,CC(Cc1ccc(OCC(=O)O)cc1)NCC(O)c1csc(C(F)(F)F)n1 (stereo not given),inactive

row,SMILES,outcome
1,O=P(Oc1ccccc1)(Oc1ccccc1)Oc1ccccc1,inactive
2,O=C(O)C(F)(F)OC(F)(F)C(F)(F)OC(F)(F)F,inactive
3,CCOP(=S)(Oc1ccc([N+](=O)[O-])cc1)c1ccccc1 (stereo not given),inactive
4,CSC(C)(C)C=NO,inactive
5,COCCOCCO,inactive
6,CC(C)(C)c1ccc(O)cc1,inactive
7,OCC1CO1 (stereo not given),inactive
8,CCOP(=S)(NC(C)C)Oc1ccccc1C(=O)OC(C)C (stereo not given),inactive
9,CCCCN(CCCC)N=O,inactive
10,Cc1ccc(O)cc1C,inactive
11,[N-]=[N+]=[N-],inactive
12,CCCCC(CC)COC(=O)c1c(Br)c(Br)c(Br)c(Br)c1C(=O)OCC(CC)CCCC (stereo not given),inactive
13,COP(N)(=S)OC,inactive
14,CCOP(=S)(OCC)SCSCC,inactive
15,CNC(=O)Oc1ccc(N(C)C)c(C)c1,inactive
16,CCCCc1ccccc1,inactive
17,CCCCOCCOP(=O)(OCCOCCCC)OCCOCCCC,inactive
18,CC1(C)CN=C(NN=C(/C=C/c2ccc(C(F)(F)F)cc2)/C=C/c2ccc(C(F)(F)F)cc2)NC1,inactive
19,CC(O)C(F)(F)C(F)(F)F (stereo not given),inactive
20,OCC(F)(F)OC(F)(F)C(F)(F)OC(F)(F)C(F)(F)OC(F)(F)CO,inactive
